# HT1080NT lethal – kills 2HG-producing HT-1080-NT fibrosarcoma cells; AID 686970; Potency, µM (top dose mostly 46.1 µM), inactives show top-dose activity, negative = less viability, hits mostly cytotoxic; HT-1080-NT fibrosarcoma viability, CellTiter-Glo ATP luminescence, 48 h; 1.6% of 360,000 active;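 note: NT is the 2HG producing partner of a matched IDH1 knockdown line; potency is the fitted concentration of half-maximal effect; 0% = DMSO-treated cells and -100% = media-only wells without cells; nearly all actives have a fitted effect of over 55% in size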
#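 Fibrosarcoma NT cells, 750 per well in 5% FBS RPMI, were exposed to compound for 48 hours. Viability: CellTiter-Glo luminescence.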
# IL1B secr inh – inflammasome signaling inhibition, IL-1 beta readout; AID 743279; 4.7% of 360,000 active; THP-1 LPS/ATP IL-1B secretion, AlphaLISA, 16 h; active compounds read low; activity change, % at 57.5 µM; in the data active = activity change below about -50%; inconclusive = mostly about -30% to -49%
#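 THP-1 cells pretreated 1 hr with compounds (up to 57.5 uM final), then stimulated with LPS (250 ng/mL final) plus ATP (1.25 mM final); secreted IL-1B measured by AlphaLISA after 16 hr, decreased signal indicating inhibition.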
# ELG1 repair inh – inhibitors of ELG1-dependent DNA repair in HEK293T cells | HEK293T ELG1-luciferase reporter, luminescence, 16 h; DNA damage induced by 5-fluorouridine | Potency, µM (series often up to 46.1 µM), for inactives: at the top dose activity change, negative = inhibition, most hits filed as inhibitors | 2.3% of 330,000 active | AID 504467; note: potency is the fitted concentration of half-maximal effect; nearly all actives have a fitted effect of over 55% in size
#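 HEK293T cells expressing luciferase-tagged ELG1 (2,000/well) received 5-Fluorouridine plus compound or DMSO for 16 hr at 37 °C. Luciferase was read by ONE-Glo luminescence after 30 min at room temperature.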
# TDP1 cell CPT – growth inhibition of DT40 Tdp1-/-;hTDP1 cells with camptothecin (screen for TDP1 inhibitors); chicken DT40 Tdp1-/-;hTDP1 cells + 20 nM CPT, ATP luminescence, 48 h; Potency, µM (doses to about 46.2 µM), inactives show top-dose activity change, negative = growth inhibition, most hits filed as inhibitors; 12% of 420,000 active; AID 686979; note: potency is the fitted concentration of half-maximal effect; nearly all actives have a fitted effect of over 55% in size
#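 Chicken DT40 Tdp1-/- cells stably complemented with human TDP1 were seeded at 400 cells/well in medium containing 20 nM camptothecin, exposed to pin-transferred compounds, and grown at 37 °C for at least 48 hr. Viability was read as ATP luminescence.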
# DT40 TDP1 no CPT – qHTS for Inhibitors of human tyrosyl-DNA phosphodiesterase 1 (TDP1): qHTS in cells in absence of CPT; DT40 Tdp1-/- hTDP1 cells, no CPT, ATP luminescence, 48 h; Potency, µM (titrated, usually from 46.2 µM), without a hit: at the highest dose activity change, negative = growth inhibition, usual class: inhibitors; 15% of 420,000 active; AID 686978, 2013; note: potency is the fitted concentration of half-maximal effect; nearly all actives have a fitted effect of over 55% in size
#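 DT40 Tdp1-/-;hTDP1 cells, no CPT (DMSO vehicle only), 400 cells/well; compounds pin-transferred; ≥48 hr, 37 °C; CellTiter-Glo 30 min RT dark, luminescence read.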
# HT1080 IDH1KD tx – kills HT-1080 cells with IDH1 knockdown. HT-1080 IDH1 knockdown viability, ATP luminescence, 48 h. Potency, µM (titrated, usually from 46.1 µM), without a hit: top-dose activity, negative = toxicity, hits mostly cytotoxic. 2% of 360,000 active;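 note: potency is the fitted concentration of half-maximal effect; 0% = DMSO wells and -100% = cell-free medium wells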
#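 Viability of IDH1-knockdown HT-1080 fibrosarcoma cells was assessed by CellTiter-Glo after 48 h at 37 °C with titrated compound; concentration-effect curves were classified by fit quality and response size.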
# Starred values were filed as active, the others as inactive; ? = inconclusive; . = no result shown; [ ] = remark or other dose. This is a sample that favours compounds with a hit; in the whole collection about 19% have one here. Unless noted, calls come from the whole dose curve; as a rule, active = well fitted curve in the direction sought with a large enough effect; inconclusive = small, poorly fitted or top-dose-only effect, or another doubt; inactive = no such curve, though single readings can be large; an effect the other way counts as inactive or inconclusive. Unless noted, % is set by controls: 0 for no effect and ±100 for the full control effect.
SMILES,HT1080NT lethal,IL1B secr inh,ELG1 repair inh,TDP1 cell CPT,DT40 TDP1 no CPT,HT1080 IDH1KD tx
O=C(c1cccc(F)c1)N1CCC2(CCCN(Cc3cc(C(F)(F)F)cc(C(F)(F)F)c3)C2)CC1,.,.,.,-11%,?,.
CCOc1ccccc1NC(=O)C1CCCN1S(=O)(=O)c1ccc2nc(-c3ccccc3)[nH]c2c1 (stereo not drawn),.,.,.,10µM*,6.5µM*,.
Cc1ccc(-n2c3nc(=O)n(C)c(=O)c-3cc3ccccc32)cc1,11%,37,-7%,?,?,14%
CC(=O)NCCNc1ncnc2ccc(-c3cccc(NS(C)(=O)=O)c3)cc12,.,.,.,?,-4%,.
COc1ccc2cc(C(C)C(=O)NC3CCC(O)CC3)ccc2c1 (stereo not drawn),4%,-3,-4%,19%,-12%,2%
COc1cc(C(=O)NC(C)c2cccc3ccccc23)cc(OC)c1OC (stereo not drawn),-3%,-57*,-7%,?,21µM*,0%
O=[N+]([O-])c1ccc(CNc2cccc(F)c2)s1,-24%,-52*,-24%,5%,-28%,-4%
CCCCN(CC)CCNC(=S)Nc1ccc2nc(N3CCN(C)CC3)cc(C)c2c1,26µM*,-55*,-7%,?,18µM*,?
CC(=O)Nc1cccc(NC(=O)c2cc(-c3cccnc3)nc3ccc(Br)cc23)c1,?,-19,?,18µM*,18µM*,?
CCOc1ccc(NC(=O)c2ccc3c(c2)CCN3S(C)(=O)=O)cc1,-2%,-26,-8%,1%,-13%,-1%
CCOC(=O)N1CCN(S(=O)(=O)c2ccc3c4c(cccc24)C(=O)N3)CC1,-8%,11,4%,-3%,-20%,-11%
CCCCN(C)CCCNC(=O)c1ccc2c(c1)NC(=O)C(N1CCOCC1)S2 (stereo not drawn),4%,-3,16%,-2%,-3%,5%
O=C(CNC(=O)c1ccc(N2C(=O)c3ccccc3C2=O)cc1)OCC(=O)c1ccc(Cl)cc1,9%,15,3%,6%,8%,3%
CC(=O)Nc1ccc(SCCN2CC[C@@H](C(C)(C)C)CCC2=O)cc1,1%,-18,-29%,?,13µM*,9%
CN1C(=O)c2ccccc2Sc2ccc(NC(=O)Cc3c(F)cccc3Cl)cc21,.,.,.,13µM*,7.3µM*,.
COc1ccc(/C=N/N=C2/NC(=O)C(c3ccccc3)S2)c(OC)c1 (stereo not drawn),-24%,0,14%,-1%,-3%,-19%
Cc1cc(N(CCO)CCO)ccc1N=Nc1cc(F)ccc1F,?,-75*,?,?,?,?
NC(=O)C1CCN(CC(=O)Nc2cccnc2Cl)CC1,-1%,-5,-17%,7%,-2%,20%
Cc1ccc(C)c(NC(=O)CSc2nccn2-c2cccc(C)c2C)c1,.,.,.,18µM*,21µM*,.
Cc1nc2ccccc2n1CC(O)COc1ccc(C(=O)O)cc1 (stereo not drawn),.,.,.,-18%,9%,.
C/C(N)=C(/C#N)C(=O)CSc1nnc(SCc2ccc(Cl)cc2)s1,-17%,-1,?,13µM*,16µM*,21µM*
O=C(NCc1ccco1)C1(c2ccccc2)CCCC1,-26%,-1,-6%,10µM*,7.1µM*,3%
CCN(CC)CCCNC(=O)CSc1nc2nc(C)c(Cc3c(F)cccc3Cl)c(C)n2n1,.,.,.,?,6.5µM*,.
O=c1oc2ccc(Cl)cc2nc1/C=C(\O)c1ccco1,-18%,-4,?,?,18µM*,-20%
C[C@H](O)[C@@H]1C(=O)N2CCc3ccc(N4CCOCC4)cc3[C@@H]2C[C@@H]1N(C)C(=O)Nc1ccccc1,1%,-7,.,-16%,-9%,4%
SMILES,HT1080NT lethal,IL1B secr inh,ELG1 repair inh,TDP1 cell CPT,DT40 TDP1 no CPT,HT1080 IDH1KD tx
CCOc1ccccc1Nc1sc(C(=O)c2ccccc2)c(N)c1S(=O)(=O)c1ccc(C)cc1,.,.,.,?,5.8µM*,.
Cn1c(=O)c2c(nc(NCc3ccco3)n2C/C=C/c2ccccc2)n(C)c1=O,-29%,-62*,4.6µM*,1.5µM*,0.65µM*,-25%
CC1=NN(c2ccccc2)C(=O)/C1=C\C=C1/N(C)c2ccccc2C1(C)C,0%,-86*,?,?,?,2%
COC(=O)[C@@]12C[C@@H](CC(=O)NCc3ccccc3)C(=O)N(Cc3ccco3)C1=CCC(C)(C)C2,1%,-16,.,18µM*,?,-7%
Cc1ccc2[nH]c(=O)c(CN(CCCO)Cc3nnnn3Cc3ccccc3)cc2c1,.,.,.,?,11µM*,.
Cc1cc(O)c(/C=N/OCc2ccc(Cl)cc2Cl)c(=O)o1,-20%,-12,-15%,15µM*,?,-10%
Cc1ccc(Nc2c(F)cccc2Cl)c(CC(=O)O)c1,.,.,.,-19%,-22%,.
Cc1cc(C)n(CCNC(=O)[C@H]2O[C@@H](n3ccc(N)nc3=O)[C@H](O)[C@@H]2O)n1,4%,-8,.,9%,34%,1%
Cc1cc2nc(C3CCCCC3)c(Cc3ccsc3)n2c(C)c1Br,?,70,.,?,?,?
Cc1ccc(-c2cc(C(=O)Nc3cccnc3)c3ccccc3n2)o1,?,8,?,16µM*,?,?
C/C(CCN1CCCCc2nc(C)c(C)cc21)=N\O[C@H](C)c1cn([C@H](CO)Cc2ccccc2)nn1,.,.,-11%,.,.,.
Cc1ccc2cc(C#N)c(N3CCCN(C(=S)NCCCN(C)C)CC3)nc2c1,21µM*,?,1%,16µM*,15µM*,21µM*
COc1ccc(C)cc1NC(=O)CSc1nc(=O)n(Cc2ccccn2)c2c1CCC2,.,.,.,?,21µM*,.
CC(C(=O)Nc1ccc(Cl)cc1)c1ncc(C(F)(F)F)cc1Cl (stereo not drawn),-18%,-12,?,?,?,-24%
COc1ccc(CCNC(=O)c2cc(-c3cc(C)ccc3O)n[nH]2)cc1OC,-1%,?,23µM*,?,?,0%
COCCN1C[C@@H](CO)O[C@@H](n2cnc3c(NC(C)C)ncnc32)C1,27%,15,.,7%,2%,3%
COc1ccc(C(=O)NC(=O)CSc2n[nH]c(N)n2)cc1,15%,-3,7%,-4%,5%,14%
Cc1c(C(=O)OC(C)C)sc(NC(=O)C2c3ccccc3Oc3ccccc32)c1C(=O)OC(C)C,.,.,.,23µM*,23µM*,.

# Screens deposited in PubChem BioAssay by National Center for Advancing Translational Sciences (NCATS).
